Test systems include SR leukemia; RPMI-8226 leukemia; OVCAR-8 ovarian; OVCAR-5 ovarian; OVCAR-4 ovarian; SK-OV-3 ovarian; IGROV1 ovarian; OVCAR-3 ovarian; HS 578T breast; NCI/ADR-RES ovarian.
Holding throughout (test): NCI-60 one-dose screen, 48 h (100 = growth as untreated, 0 = no growth, -100 = all killed)
Common to all, as to settings: 10 µM

Compounds without any hit were thinned out: in the full panel of roughly 83,000, 20% have a hit.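 Plates (96-well) were seeded with cells, treated with compound at one concentration, and incubated for 48 hours before percent growth was determined.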 Unmarked numbers belong to inactive results. Activity calls are given as the source filed them. Rule for the calls: active = growth percent below 10; inactive = the rest.

The results in this text go back to PubChem BioAssay (NCI).

With `CCOC(=O)C1=C(N)N(c2ccc(C)cc2)C2=C(C(=O)CC(C)(C)C2)C1c1ccccc1OC` (stereo not given), the growth was 92.1% in the test on SR leukemia; 96.2% in the test on RPMI-8226 leukemia; 110% with OVCAR-8 ovarian; 104% in the test on OVCAR-5 ovarian; 108% with OVCAR-4 ovarian; 103% in the test with SK-OV-3 ovarian. For the same compound, the growth in the test with IGROV1 ovarian is 98.6%; in the test with OVCAR-3 ovarian, 118%; with HS 578T breast, 102%; in the test on NCI/ADR-RES ovarian it was 99.7%.
For `C=C1CCC2C3(C)COC(c4c(F)cccc4F)OC3CCC2(C)C1C/C=C1/C(=O)OCC1O` (stereo not given), the growth in the test on SR leukemia is 14.8%; in the test with RPMI-8226 leukemia, 15.3%; in the test with OVCAR-8 ovarian it was -42.5% (active); with OVCAR-5 ovarian, -10% (active); in the test with OVCAR-4 ovarian, 12.4%; with SK-OV-3 ovarian, 54.7%. In addition, the growth in the test on IGROV1 ovarian is -26.7% (active); in the test on OVCAR-3 ovarian it was -67.9% (active); with HS 578T breast it was 17.5%; with NCI/ADR-RES ovarian, -15.1% (active).
`O=C1Nc2ccc(Cl)cc2/C1=C/c1ccc(OCc2ccccn2)cc1`: the growth with SR leukemia was 54.9%; in the test with RPMI-8226 leukemia, 73.9%; in the test on OVCAR-8 ovarian, 45.9%; with OVCAR-5 ovarian, 88.2%; in the test with OVCAR-4 ovarian, -1.81% (active); with SK-OV-3 ovarian, 89.2%. Further, the growth in the test with IGROV1 ovarian is 54.6%; in the test on OVCAR-3 ovarian, 57.3%; in the test with HS 578T breast, 14.8%; in the test with NCI/ADR-RES ovarian, 14.1%.
In the case of `COc1cnc2c(c1)C(=O)c1c-2n(CCCNC(C)C)c(=O)c2cc(OC)c(OC)cc12`, the growth was 2.52% (active) with SR leukemia; -14.8% (active) in the test with RPMI-8226 leukemia; 37% with OVCAR-8 ovarian; 70.8% in the test on OVCAR-5 ovarian; 28.2% in the test with OVCAR-4 ovarian; 22.1% in the test on SK-OV-3 ovarian. Further, the growth in the test with IGROV1 ovarian was 32%; with OVCAR-3 ovarian it was 5.2% (active); with HS 578T breast it was 103%; in the test with NCI/ADR-RES ovarian, 29.1%.
Take `C=C1CCC2C3(C)COC(c4cc(F)cc(F)c4)OC3CCC2(C)C1C/C=C1/C(=O)OCC1O` (stereo not given): the growth in the test on SR leukemia was 7.75% (active); in the test with RPMI-8226 leukemia it was 14.1%; with OVCAR-8 ovarian it was -83.1% (active); in the test with OVCAR-5 ovarian it was -21.3% (active); in the test with OVCAR-4 ovarian, -11% (active); in the test on SK-OV-3 ovarian it was 25%. In addition, the growth was -49.8% (active) with IGROV1 ovarian, -76.9% (active) with OVCAR-3 ovarian, -24.1% (active) in the test with HS 578T breast and -11.1% (active) in the test with NCI/ADR-RES ovarian.
For the compound `CCOC(=O)c1c(CSc2ccccc2)n(C)c2cc(CN(C)C)c(O)c(CN(C)C)c12`, the growth was 21.4% in the test with SR leukemia; 28.5% in the test on RPMI-8226 leukemia; 30.4% in the test with OVCAR-8 ovarian; 63.4% in the test with OVCAR-5 ovarian; 36.5% in the test with OVCAR-4 ovarian; 87% in the test with SK-OV-3 ovarian. Besides, the growth was 25.4% in the test on IGROV1 ovarian, 13.8% in the test with OVCAR-3 ovarian, 44.3% in the test on HS 578T breast and 76.4% with NCI/ADR-RES ovarian.
For the compound `Cc1noc2c(Cc3ccccc3)nn(CC(=O)N/N=C/c3ccc(F)cc3)c(=O)c12`, the growth was 102% with SR leukemia; 83.7% in the test on RPMI-8226 leukemia; 33.1% in the test on OVCAR-8 ovarian; 93.7% with OVCAR-5 ovarian; 5.18% (active) in the test with OVCAR-4 ovarian; 28.9% with SK-OV-3 ovarian. The growth in the test with IGROV1 ovarian is 70.4%; with OVCAR-3 ovarian, 44.6%; in the test with HS 578T breast, -1.33% (active); in the test on NCI/ADR-RES ovarian, 60.7%.
On to `COc1ccc(-c2nc(Nc3ccccc3S(N)(=O)=O)c3ccccc3n2)cc1`, for which the growth with SR leukemia was 23%; in the test with RPMI-8226 leukemia it was 14.9%; in the test with OVCAR-8 ovarian, -27% (active); with OVCAR-5 ovarian it was 48%; in the test on OVCAR-4 ovarian, 32.7%; in the test with SK-OV-3 ovarian, 95.3%. Moreover, the growth with IGROV1 ovarian was 43.4%; with OVCAR-3 ovarian, -20.6% (active); with HS 578T breast, 42.8%; in the test on NCI/ADR-RES ovarian, 18%.
Regarding `CN(C)c1ccc(/C=C/c2nc3ccccc3c(=O)n2CC(=O)Nc2ccccc2)cc1`, the growth was 75.5% in the test with SR leukemia; 64.3% in the test on RPMI-8226 leukemia; 25.9% in the test on OVCAR-8 ovarian; 89.1% in the test with OVCAR-5 ovarian; 35.5% in the test with OVCAR-4 ovarian; 92% in the test on SK-OV-3 ovarian. Also, the growth with IGROV1 ovarian was 76.2%; in the test with OVCAR-3 ovarian it was 26.4%; in the test on HS 578T breast it was 44.7%; in the test on NCI/ADR-RES ovarian, 30.4%.
With `O=c1[nH]c2ccccc2cc1CSc1ccc(Nc2nccc(-c3ccc4ccccc4c3)n2)cc1`, the growth with SR leukemia was 80.7%; with RPMI-8226 leukemia, 67.5%; in the test with OVCAR-8 ovarian, -28% (active); in the test on OVCAR-5 ovarian it was 62.9%; in the test on OVCAR-4 ovarian, -13.6% (active); in the test with SK-OV-3 ovarian it was 116%. Also, the growth in the test with IGROV1 ovarian is 73.9%; in the test with OVCAR-3 ovarian it was 13.1%; in the test with HS 578T breast it was 60.6%; in the test on NCI/ADR-RES ovarian, 24.4%.
In the case of `CCCn1c(O)c(N=Nc2nc(-c3cc4ccccc4oc3=O)cs2)c2cc(Br)ccc21`, the growth with SR leukemia is 101%; in the test with RPMI-8226 leukemia, 97.9%; in the test on OVCAR-8 ovarian, 105%; with OVCAR-5 ovarian, 98.3%; in the test on OVCAR-4 ovarian it was 98.9%; with SK-OV-3 ovarian it was 110%. For the same compound, the growth in the test with IGROV1 ovarian was 106%; with OVCAR-3 ovarian, 100%; in the test on HS 578T breast it was 83.4%; in the test on NCI/ADR-RES ovarian, 95.4%.
For `CC1(C)[C@@H](NCO)CC[C@]2(C)[C@H]3C(=O)C=C4[C@@H]5C[C@](C)(CO)CC[C@]5(C)CC[C@@]4(C)[C@]3(C)CC[C@@H]12`, the growth in the test with SR leukemia is 10.3%; with RPMI-8226 leukemia, -1.48% (active); in the test with OVCAR-8 ovarian, 70.9%; with OVCAR-5 ovarian, 66.1%; with OVCAR-4 ovarian, 55.4%; in the test on SK-OV-3 ovarian, 92.8%. Besides, the growth in the test on IGROV1 ovarian is 53.8%; in the test with OVCAR-3 ovarian it was 85.4%; in the test with HS 578T breast, 44%; in the test with NCI/ADR-RES ovarian it was 56%.
On to `O=C(NO)c1ccc(CN2CCN(c3nc(-c4ccccc4)c4ccccc4n3)CC2)cc1`, for which the growth in the test on SR leukemia is 8.6% (active); in the test on RPMI-8226 leukemia, 24.5%; in the test with OVCAR-8 ovarian, 8.54% (active); in the test on OVCAR-5 ovarian it was 19.3%; in the test on OVCAR-4 ovarian it was 22.7%; with SK-OV-3 ovarian, -22.2% (active). Further, the growth was 17.8% in the test with IGROV1 ovarian, 27.6% in the test on OVCAR-3 ovarian, 49.1% in the test with HS 578T breast and -36.1% (active) in the test with NCI/ADR-RES ovarian.
